# Test results published in paper PMC11062922 (Nature Chemical Biology, 2023).
# Read-outs that look alike come from different tables or passages of the source.
# Tests used:
# Parameters in all cases: species or system human, MV4-11 + K-562 + COLO205 + SK-N-BE2 + OVCAR-8
# AKT1 = details: read-out: apparent Kd, n = 1
# CDC42 = details: read-out: apparent Kd; compound concentrations: 100 nM and 1000 nM (sheet 'Samples'), CATDS: 5.0343094610780299E-2; n = 1
# DYNC1LI1 = details: read-out: apparent Kd; compound concentrations: 100 nM and 1000 nM (sheet 'Samples'), CATDS: 4.8109196484876701E-2; n = 1
# ERBB3 = details: read-out: apparent Kd; compound concentrations: 100 nM and 1000 nM (sheet 'Samples'), CATDS: 4.7313636214179999E-2; n = 1
# GARS = details: read-out: apparent Kd; compound concentrations: 100 nM and 1000 nM (sheet 'Samples'), CATDS: 4.5585082575177599E-2; n = 1
# GSK3A = details: read-out: apparent Kd, n = 1
# GSK3B = details: read-out: apparent Kd, n = 1
# HSP90B1 = details: read-out: apparent Kd; compound concentrations: 100 nM and 1000 nM (sheet 'Samples'), CATDS: 4.7547071429497198E-2; n = 1
# MAP2K1 = details: read-out: apparent Kd, n = 1
# MAP2K2 = details: read-out: apparent Kd, n = 1
# MDN1 = details: read-out: apparent Kd; compound concentrations: 100 nM and 1000 nM (sheet 'Samples'), CATDS: 4.19866133995229E-2; n = 1
# MYLK3 = details: read-out: apparent Kd, n = 1
# NNT = details: read-out: apparent Kd; compound concentrations: 100 nM and 1000 nM (sheet 'Samples'), CATDS: 4.95392498935424E-2; n = 1
# NQO1 = details: read-out: apparent Kd, n = 1
# OPA1 = details: read-out: apparent Kd; compound concentrations: 100 nM and 1000 nM (sheet 'Samples'), CATDS: 4.33362445952395E-2; n = 1
# PGK1 = details: read-out: apparent Kd; compound concentrations: 100 nM and 1000 nM (sheet 'Samples'), CATDS: 0.623413247361988; n = 1
# PRKCA = details: read-out: apparent Kd; compound concentrations: 100 nM and 1000 nM (sheet 'Samples'), CATDS: 4.05038047397221E-2; n = 1
# PRKCD = details: read-out: apparent Kd; compound concentrations: 100 nM and 1000 nM (sheet 'Samples'), CATDS: 3.9953874898385103E-2; n = 1
# TNIK = details: read-out: apparent Kd; compound concentrations: 100 nM and 1000 nM (sheet 'Samples'), CATDS: 4.3236885400500899E-2; n = 1
# VDAC3 = details: read-out: apparent Kd; compound concentrations: 100 nM and 1000 nM (sheet 'Samples'), CATDS: 4.2633905781269299E-2; n = 1
# ADRBK1 = details: read-out: apparent Kd; compound concentrations: 100 nM and 1000 nM (sheet 'Samples'), CATDS: 7.1088636568514996E-2; n = 1
# FLT3 = details: read-out: apparent Kd; compound concentrations: 100 nM and 1000 nM (sheet 'Samples'), CATDS: 0.11498835622255001; n = 1
# FRK = details: read-out: apparent Kd; compound concentrations: 100 nM and 1000 nM (sheet 'Samples'), CATDS: 9.2307505689948E-2; n = 1
# MAP2K5 = details: read-out: apparent Kd; compound concentrations: 100 nM and 1000 nM (sheet 'Samples'), CATDS: 0.380124521697633; n = 1
# PDGFRB = details: read-out: apparent Kd; compound concentrations: 100 nM and 1000 nM (sheet 'Samples'), CATDS: 7.8407173450410803E-2; n = 1
# PRKCZ = details: read-out: apparent Kd; compound concentrations: 100 nM and 1000 nM (sheet 'Samples'), CATDS: 7.7148514104913996E-2; n = 1
# PTK6 = details: read-out: apparent Kd; compound concentrations: 100 nM and 1000 nM (sheet 'Samples'), CATDS: 7.5013295148623801E-2; n = 1
# RIPK2 = details: read-out: apparent Kd; compound concentrations: 100 nM and 1000 nM (sheet 'Samples'), CATDS: 9.6327273582125797E-2; n = 1
# RIPK3 = details: read-out: apparent Kd; compound concentrations: 100 nM and 1000 nM (sheet 'Samples'), CATDS: 0.614198823590974; n = 1
# ZAK = details: read-out: apparent Kd; compound concentrations: 100 nM and 1000 nM (sheet 'Samples'), CATDS: 7.8640349215909094E-2; n = 1
# AKT2 = details: read-out: apparent Kd; compound concentrations:100 nM and 1000 nM (sheet 'Samples'); n = 1
# CDK16 = details: read-out: apparent Kd; compound concentrations:100 nM and 1000 nM (sheet 'Samples'); n = 1
# CDK6 = details: read-out: apparent Kd; compound concentrations:100 nM and 1000 nM (sheet 'Samples'); n = 1
# MAP3K1 = details: read-out: apparent Kd; compound concentrations:100 nM and 1000 nM (sheet 'Samples'); n = 1
# NLK = details: read-out: apparent Kd; compound concentrations:100 nM and 1000 nM (sheet 'Samples'); n = 1
# STK11 = details: read-out: apparent Kd; compound concentrations:100 nM and 1000 nM (sheet 'Samples'); n = 1
# STK26 = details: read-out: apparent Kd; compound concentrations:100 nM and 1000 nM (sheet 'Samples'); n = 1
# TGFBR2 = details: read-out: apparent Kd; compound concentrations:100 nM and 1000 nM (sheet 'Samples'); n = 1
# [1] = compound concentrations:100 nM and 1000 nM (sheet 'Samples')
smiles,measurement,setting,value
Cn1cc(C2=C(c3cn(C)c4c(N)cccc34)C(=O)NC2=O)c2ccccc21 [RO0317482-000],potency estimated from few doses,"AKT1; compound concentrations: 100 nM and 1000 nM (sheet 'Samples'), CATDS: 4.4101078523111903E-2",1.79 µM
same,potency estimated from few doses,CDC42,1.31 µM
same,potency estimated from few doses,DYNC1LI1,1.45 µM
same,potency estimated from few doses,ERBB3,1.51 µM
same,potency estimated from few doses,GARS,1.65 µM
same,potency estimated from few doses,"GSK3A; compound concentrations: 100 nM and 1000 nM (sheet 'Samples'), CATDS: 8.5551067641828404E-2",0.484 µM
same,potency estimated from few doses,"GSK3B; compound concentrations: 100 nM and 1000 nM (sheet 'Samples'), CATDS: 0.10546569208605799",0.343 µM
same,potency estimated from few doses,HSP90B1,1.49 µM
same,potency estimated from few doses,"MAP2K1; compound concentrations: 100 nM and 1000 nM (sheet 'Samples'), CATDS: 4.25622085031407E-2",1.96 µM
same,potency estimated from few doses,"MAP2K2; compound concentrations: 100 nM and 1000 nM (sheet 'Samples'), CATDS: 4.6529537247477E-2",1.57 µM
same,potency estimated from few doses,MDN1,2.03 µM
same,potency estimated from few doses,"MYLK3; compound concentrations: 100 nM and 1000 nM (sheet 'Samples'), CATDS: 4.95763825338097E-2",1.36 µM
same,potency estimated from few doses,NNT,1.36 µM
same,potency estimated from few doses,"NQO1; compound concentrations: 100 nM and 1000 nM (sheet 'Samples'), CATDS: 4.7041069195994198E-2",1.53 µM
same,potency estimated from few doses,OPA1,1.87 µM
same,potency estimated from few doses,PGK1,0.0204 µM
same,potency estimated from few doses,PRKCA,2.24 µM
same,potency estimated from few doses,PRKCD,2.33 µM
same,potency estimated from few doses,TNIK,1.88 µM
same,potency estimated from few doses,VDAC3,1.95 µM
CNC(=O)c1ccc2c(c1)ncn2-c1ccc(CC(=O)OC(C)(C)C)cc1 [GSK840],potency estimated from few doses,ADRBK1,2.02 µM
same,potency estimated from few doses,FLT3,0.469 µM
same,potency estimated from few doses,FRK,0.857 µM
same,potency estimated from few doses,MAP2K5,0.0121 µM
same,potency estimated from few doses,PDGFRB,1.42 µM
same,potency estimated from few doses,PRKCZ,1.5 µM
same,potency estimated from few doses,PTK6,1.65 µM
same,potency estimated from few doses,RIPK2,0.759 µM
same,potency estimated from few doses,RIPK3,0.00467 µM
same,potency estimated from few doses,ZAK,1.4 µM
O=C(Nc1n[nH]c2nc(-c3cccc(O)c3)ccc12)C1CC1 [SB-711805],potency estimated from few doses,AKT1; [1],1.9 µM
same,potency estimated from few doses,AKT2,2.07 µM
same,potency estimated from few doses,CDK16,2.15 µM
same,potency estimated from few doses,CDK6,1.88 µM
same,potency estimated from few doses,GSK3A; [1],0.147 µM
same,potency estimated from few doses,GSK3B; [1],0.223 µM
same,potency estimated from few doses,MAP2K1; [1],2.17 µM
same,potency estimated from few doses,MAP2K2; [1],2.29 µM
same,potency estimated from few doses,MAP3K1,1.84 µM
same,potency estimated from few doses,MYLK3; [1],1.31 µM
same,potency estimated from few doses,NLK,1.15 µM
same,potency estimated from few doses,NQO1; [1],1.33 µM
same,potency estimated from few doses,STK11,2.4 µM
same,potency estimated from few doses,STK26,2.27 µM
same,potency estimated from few doses,TGFBR2,0.644 µM
